The sample as a whole holds a higher share of hits than the screen did.
TDP1 cell noCPT: qHTS for Inhibitors of human tyrosyl-DNA phosphodiesterase 1 (TDP1): qHTS in cells in absence of CPT. 15% of 420,000 active. DT40 Tdp1-/- hTDP1 cells, no CPT, ATP luminescence, 48 h. Potency, µM (titrated, usually from 46.2 µM), actives largely listed as inhibitors; further: nearly all actives have a fitted effect of over 55% in size
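Chicken DT40 Tdp1-/- cells stably complemented with human TDP1 were seeded at 400 cells/well with DMSO in place of 20 nM camptothecin. After compound pinning, cells grew at least 48 hr at 37 °C; viability read by CellTiter-Glo luminescence.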
HT1080 IDH1KD tx: HT-1080 IDH1 knockdown cell toxicity (counter line). AID 686971. HT-1080 IDH1 knockdown viability, ATP luminescence, 48 h. 2% of 360,000 active. Potency, µM (highest dose often 46.1 µM), usual class: cytotoxic
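Assay cells: HT-1080 with IDH1 knockdown, 750 per well, RPMI/5% FBS. Exposure: 48 h at 37 °C following 2 h pre-incubation. Read: CellTiter-Glo luminescence; fitted concentration-response, curve class assigned.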
IL-1B inflam inh: inflammasome signaling inhibition, IL-1 beta readout | THP-1 LPS/ATP IL-1B secretion, AlphaLISA, 16 h; stronger effect = lower value | activity change, % at 57.5 µM | AID 743279 | 4.7% of 360,000 active; in the data active means activity change below about -50%; inconclusive means mostly about -30% to -49%
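THP-1 cells pretreated 1 hr with compounds (up to 57.5 uM final), then stimulated with LPS (250 ng/mL final) plus ATP (1.25 mM final); secreted IL-1B measured by AlphaLISA after 16 hr, decreased signal indicating inhibition.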
HT1080-NT tox: kills 2HG-producing HT-1080-NT fibrosarcoma cells; Potency, µM (doses to about 46.1 µM), hits mostly cytotoxic; AID 686970; HT-1080-NT fibrosarcoma viability, CellTiter-Glo ATP luminescence, 48 h; 1.6% of 360,000 active;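 further: NT is the 2HG producing partner of a matched IDH1 knockdown line; nearly all actives have a fitted effect of over 55% in size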
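Toxicity toward the 2HG-producing NT line was scored as %Activity, normalised to DMSO and no-cell wells, from CellTiter-Glo luminescence after 48 hours' treatment.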
TDP1 cell CPT: DT40-hTDP1 cell growth loss with CPT; 12% of 420,000 active; Potency, µM (doses to about 46.2 µM), actives largely listed as inhibitors; chicken DT40 Tdp1-/-;hTDP1 cells + 20 nM CPT, ATP luminescence, 48 h; AID 686979; further: nearly all actives have a fitted effect of over 55% in size
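Chicken DT40 Tdp1-/- cells complemented with human TDP1, 400 cells/well, exposed to compounds plus 20 nM camptothecin for at least 48 h at 37 C; viability read as ATP content by CellTiter-Glo luminescence.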
12-LOX inh: ALOX12 (human) lipoxygenase inhibition; Potency, µM (doses to about 108 µM), actives largely listed as inhibitors; 1.1% of 580,000 active; P18054; AID 1671190; purified 12hLO, xylenol orange hydroperoxide absorbance
Target sequence (P18054 whole entry, looked up): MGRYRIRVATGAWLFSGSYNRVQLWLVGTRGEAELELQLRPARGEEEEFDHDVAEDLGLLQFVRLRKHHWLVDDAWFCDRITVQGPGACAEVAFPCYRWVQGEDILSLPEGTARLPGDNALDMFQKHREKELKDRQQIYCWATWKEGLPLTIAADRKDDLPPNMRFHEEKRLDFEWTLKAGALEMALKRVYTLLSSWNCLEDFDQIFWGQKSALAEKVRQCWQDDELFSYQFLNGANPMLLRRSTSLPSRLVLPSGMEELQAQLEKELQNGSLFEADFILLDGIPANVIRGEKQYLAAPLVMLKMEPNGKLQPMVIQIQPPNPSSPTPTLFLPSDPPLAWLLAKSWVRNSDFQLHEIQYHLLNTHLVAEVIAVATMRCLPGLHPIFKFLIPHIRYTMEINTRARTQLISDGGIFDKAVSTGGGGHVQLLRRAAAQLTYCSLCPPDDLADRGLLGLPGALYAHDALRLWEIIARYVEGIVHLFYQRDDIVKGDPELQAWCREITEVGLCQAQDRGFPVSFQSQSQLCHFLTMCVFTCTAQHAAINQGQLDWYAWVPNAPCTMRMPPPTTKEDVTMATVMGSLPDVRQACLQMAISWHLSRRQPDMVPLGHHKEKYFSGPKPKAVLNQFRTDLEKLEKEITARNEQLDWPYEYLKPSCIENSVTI
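Purified human 12hLO (150 nM final) in 25 mM Hepes, 0.01% Triton X-100, pH 7.0 was preincubated 15 min at room temperature with compound. Then 40 uM arachidonic acid was added, 30 min. Hydroperoxide was read by Fe-XO absorbance ratio 573/405 nm.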
A number is an active result; n = inactive; u = inconclusive; x = not tested or not shown; [ ] = dose if it differs, or a comment. Unless noted, the call rests on the fitted dose curve; in most records, active means well fitted curve in the direction sought with a large enough effect; inconclusive means small, poorly fitted or top-dose-only effect, or another doubt; inactive means no such curve, though single readings can be large; an effect the other way counts as inactive or inconclusive.

SMILES	TDP1 cell noCPT	HT1080 IDH1KD tx	IL-1B inflam inh	HT1080-NT tox	TDP1 cell CPT	12-LOX inh
CC1(Cc2ccccc2C#N)C(=O)Nc2ccc(OC(F)(F)F)cc21 (stereo not given)	n	n	n	n	n	n
Cc1ccc(CCNC(=O)c2cc3sccc3n2Cc2ccc(C)cc2)cc1	u	x	x	x	n	n
O=C(NC(NCc1cccnc1)(C(F)(F)F)C(F)(F)F)c1cccnc1	x	x	x	x	x	n
O=C(Nc1ccccc1F)N1CC2CCC(C1)N2Cc1cccc(-c2ccsc2)c1	x	x	x	x	x	n[6.33 µM]
Cc1ccc([C@H]2C[C@H](n3cc(C4CC4)nn3)[C@@H](O)CN2CC2CCCCC2)cc1	18µM	u	n	u	u	u
O=C(CCn1nc(-c2ccc(Cl)cc2)c2ccccc2c1=O)Nc1ccc(F)cc1	x	x	x	x	x	n
COc1ccc(NC(=O)Nc2ccc(C)n(CC(=O)Nc3ccc(C)c(C)c3)c2=O)cc1	x	x	x	x	x	n
COc1cc(C(C)NS(C)(=O)=O)ccc1OCCC(C)C (stereo not given)	x	x	x	x	x	n
COc1ccc(OCC(=O)NNc2c3ccccc3nc3ccccc23)cc1	20.6µM	u	-51.0	n	23.1µM	n
COc1ccc(O)c(-c2nc(N)nc(N)n2)c1	18µM	n	-98	n	16µM	n
CC1(C)C(=O)N(c2ccccc2)C1c1ccccc1O (stereo not given)	16µM	u	n	u	u	n
Cc1c(C(=O)N2CCN(c3ccc(F)cc3)CC2)sc2ncnc(N3CCN(c4ccccn4)CC3)c12	14.6µM	x	-83.7	x	18.4µM	n
O=C(CCS(=O)(=O)c1ccccc1)Nc1ccccn1	n	n	n	n	n	n
CCCC[C@H]1COCCS(=O)(=O)N1Cc1ccc(C)cc1	26µM	n	x	n	u	n
Cc1cccc(NC(=O)c2nc[nH]c2C(=O)N[C@@H](C)C(=O)OC(C)(C)C)c1	u	n	-67	n	18µM	n
Cc1cc(C(c2ccc(O)cc2)c2cc(C)c(O)cc2C)c(C)cc1O	n	u	-82	u	u	u
COc1cccc(-c2nc(CS(=O)(=O)CC(=O)N3CCN(c4ccccc4)CC3)c(C)o2)c1	23µM	x	x	x	u	n
O=C(CNc1cccc(S(=O)(=O)N2CCCC2)c1)Nc1ccc(C(F)(F)F)cc1	15µM	n	u	n	16µM	u
COC(=O)c1cc(-c2c(C)oc3cc(OC(C)=O)ccc3c2=O)c(C)o1	x	x	x	x	x	n
CCCCOc1ccc(C2CCC(C(C)=O)C(C)C2)cc1 (stereo not given)	23µM	n	n	n	u	n
CCOc1ccc(NC(=O)NC(C)CC)cc1 (stereo not given)	18µM	n	n	n	u	n
O=C(Nc1cccnc1)c1ccc(COc2ccccc2Br)o1	u	10µM	n	4.5µM	u	n
O=c1[nH]cc([N+](=O)[O-])cc1Br	u	n	n	n	21µM	u
Cc1ccc(Nc2nc(CSc3nnc(-c4ccccc4)n3C)cs2)cc1	u	n	u	n	21µM	n
CSc1ccc(Cl)c(C(=O)NCc2ccco2)c1	u	n	n	n	16µM	n
SMILES	TDP1 cell noCPT	HT1080 IDH1KD tx	IL-1B inflam inh	HT1080-NT tox	TDP1 cell CPT	12-LOX inh
CC(=O)OCC(=O)C1(O)CCC2C3CC(C)C4=CC(=O)C=CC4(C)C3(F)C(O)CC21C (stereo not given)	n	u	x	n	n	n
CC(C)C[C@@H](CN1CCC[C@@H]1CN1C(=S)NC[C@@H]1Cc1ccccc1)N1C[C@H](Cc2ccc(O)cc2)N(CC2CCCCC2)C1=S	23µM	n	n	n	u	n
Cc1cc2ccccc2n1CC(=O)N1CCN(CC(=O)NC2CC2)CC1	x	x	x	x	x	n
CC(C)CCSc1cc(NCCO)c([N+](=O)[O-])c2nonc12	u	18.4µM	n	u	u	n
COc1ccc2c(ccc[n+]2[O-])c1	n	n	n	n	n	n
CCOC(=O)Cc1csc(NC(=O)Nc2ccc(OC(F)(F)F)cc2)n1	18.4µM	u	n	n	u	n
COc1ccc(C2=NOC3(CCN(C(=O)c4ccc(C(F)(F)F)cc4)C3)C2)cc1 (stereo not given)	x	x	x	x	x	n
COc1ccc2sc(N(CCCN(C)C)C(=O)c3ccc(C(=O)c4ccccc4)cc3)nc2c1	u	u	-88.2	u	16.4µM	u
N#CCSc1ccccc1C(=O)Nc1ccc2c(c1)CCC2	x	x	x	x	x	1.12µM
COc1ccc(-c2[nH]c3ccccc3c2SCCNC(=O)c2cc(OC)c(OC)c(OC)c2)cc1	3.7µM	x	x	x	5.2µM	n
COc1ccc(-c2cnn3c2NC(=O)CC3C(=O)Nc2ccc(F)c(Cl)c2)cc1OC (stereo not given)	x	x	x	x	x	n
Cc1ccc(CN2CCCN(CC(=O)N3CCCCC3C)S2(=O)=O)cc1 (stereo not given)	x	x	x	x	x	n
COc1ccc(OC)c(S(=O)(=O)N2C[C@@H](Oc3cccnc3)C[C@H]2C(N)=O)c1	x	x	x	x	x	n
COc1ccc(NC(=S)NC(=O)/C=C/c2ccco2)c(OC)c1	u	n	n	n	n	35µM
CCOC(=O)[C@]12CCC=C1N(Cc1ccc(Cl)cc1Cl)C(=O)[C@H](CC(=O)NCc1cccc(C(F)(F)F)c1)C2	u	u	n	u	u	n
COc1cc(NC(=O)C(c2ccccc2)c2ccccc2)c(OC)cc1Cl	x	x	x	x	x	n
COc1ccc(OC)c(CCNC(=O)c2ccc3c(c2)c(C)c(C)n3Cc2ccccc2)c1	u	x	x	x	16.4µM	n
O=C1CCC2c3ccc4ccccc4c3CCN12 (stereo not given)	u	n	n	n	n	n
O=C(NCc1cnccn1)c1ccc(-c2ncc3cnc(C4=CCOCC4)cn23)cc1	x	x	x	x	x	n
COc1cccc(C2CCCCN2Cc2nc(CCc3ccccc3)no2)c1 (stereo not given)	x	x	x	x	x	n
CC(=O)NCCCCCC(=O)NC(C)C(C)(C)c1ccccc1 (stereo not given)	x	x	x	x	x	n
CCOc1ccccc1N(CC(=O)Nc1ccc(OC)c(OC)c1)S(=O)(=O)c1ccccc1	u	n	n	n	u	n
CCOC(=O)N1CCN(C(=O)CSCc2ccc(Br)cc2)CC1	u	n	-60	n	n	n
O=C(Nc1nnc2n1CCS2)c1cc(C(F)(F)F)cc(C(F)(F)F)c1	4.6µM	x	x	x	5.8µM	n
COc1ccc(N=C2SCC(c3ccccc3)=NN2C)cc1	u	n	n	n	u	u
CN(C)c1ccc(C(CNC(=O)c2cccc(C(F)(F)F)c2)N2CCCC2)cc1 (stereo not given)	16.4µM	x	x	x	14.6µM	n

Screens deposited in PubChem BioAssay by National Center for Advancing Translational Sciences (NCATS).
